# The list is not random: actives were taken first. Their share in the collection is about 32%.
# CYP2C9 inhib: human CYP2C9 inhibition | AID 777 | P11712 | 96,000 compounds, 20% hits | inhibition, % at 5 µM | CYP2C9 Supersomes, luciferin-H conversion, luminescence;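 active = blocking of liver enzyme CYP2C9 beyond about 50% at 5 µM, limit read from the data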
# Target sequence (P11712 whole entry, looked up): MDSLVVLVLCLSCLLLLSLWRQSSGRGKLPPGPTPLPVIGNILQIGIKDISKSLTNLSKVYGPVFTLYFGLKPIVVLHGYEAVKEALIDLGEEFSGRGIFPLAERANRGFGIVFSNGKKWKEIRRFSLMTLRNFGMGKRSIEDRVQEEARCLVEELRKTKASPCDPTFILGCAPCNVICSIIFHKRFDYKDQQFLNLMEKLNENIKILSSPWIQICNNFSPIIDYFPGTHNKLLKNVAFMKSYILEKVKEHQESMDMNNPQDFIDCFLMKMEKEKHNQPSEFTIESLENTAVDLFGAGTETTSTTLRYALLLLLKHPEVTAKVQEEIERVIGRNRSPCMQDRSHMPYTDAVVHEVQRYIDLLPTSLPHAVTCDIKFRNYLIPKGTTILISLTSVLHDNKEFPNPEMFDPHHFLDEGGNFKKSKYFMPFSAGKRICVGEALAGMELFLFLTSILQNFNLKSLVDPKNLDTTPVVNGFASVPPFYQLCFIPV
# CYP2C9 activ: CYP2C9 (human) activation; P11712; recombinant CYP2C9, luciferin-H conversion, luminescence; hits give high values; factor 1 = untreated enzyme, 0 = blocked; activation factor at 5 µM; 96,000 compounds, 1.4% hits; AID 1024;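 active = activation factor of 2 or more for CYP2C9 at a 5 µM dose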;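 note: 0 = sulfaphenazole-blocked wells and 1 = vehicle-only wells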
# CYP2C19 inh: inhibitors of human CYP2C19. P33261. inhibition, % at 5 µM. 96,000 compounds, 21% hits. CYP2C19 Supersomes, luciferin-H EGE luminescence, 30 min;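 active = CYP2C19 inhibition above a set limit at 5 µM in the primary screen, cut at about 50% in these data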;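 note: plate controls were negative control wells for no effect and 2.5 mM tranylcypromine positive control for full effect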
# CYP2C19 activ: increases human CYP2C19 enzyme activity; P33261; activation factor at 5 µM; 96,000 tested, under 10 active; AID 1025; recombinant CYP2C19, luciferin-H EGE luminescence; hits give high values; 0 = fully inhibited enzyme, 1 = untreated enzyme;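 active = activation factor of at least 2 at 5 µM in the primary screen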;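 note: 0 = wells with 2.5 mM tranylcypromine and 1 = vehicle-only wells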
# PostGolgi ctrl: yeast control strain growth, post-Golgi counter-screen; efflux-deficient yeast background strain, growth absorbance A615, 16 h; inhibition, % at 10 µM; 98,000 compounds, 5% hits
# PostGolgi yeast: growth inhibition of a yeast mutant, post-Golgi transport screen; 98,000 compounds, 0.9% hits; post-Golgi transport phenotypic cell assay; inhibition, % at 10 µM;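 note: yeast cells grown in 1536-well plates; yeast grown about 18 h at 30C before absorbance read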
# The depositor's hits bear a star; . = not tested or not shown. Cut-off read from the data, not from the text of the source, unless noted: active = inhibition above about 30%; inactive = the rest.
SMILES,CYP2C9 inhib,CYP2C9 activ,CYP2C19 inh,CYP2C19 activ,PostGolgi ctrl,PostGolgi yeast
CCOc1ccc(NC(=O)Cn2nnc(-c3ccccc3F)n2)cc1,3.1,1,-3.6,1,-10.0,-9.6
CSc1nc2[nH]c3c(c2c2ncnn12)CCCC3,20.4,0.8,8.2,0.9,-1.9,-1.4
CC(C)(C)n1ncc2c(=O)n(CC(=O)NCc3ccccc3)cnc21,.,.,.,.,-1.1,-1.3
COc1cc(OC)c(NC(=O)CCc2nc(-c3ccc(C)cc3)no2)cc1Cl,78.3*,0.2,48.1,0.5,4.5,-7.4
COc1cccc(N2CCN(CC(=O)c3c[nH]c4ccc(OC)cc34)CC2C)c1 (stereo not given),50.1*,0.5,29.4,0.7,9.7,1.7
CCOc1ccc(NC(=O)CSc2nccn2C)cc1,.,.,.,.,-5.8,-0.3
Cc1ccccc1-c1nc(S(=O)(=O)c2ccc(Cl)cc2)c(NCCN2CCOCC2)o1,35.9,0.6,35.3,0.6,21.8,7.4
CCN1C(=O)CC(NCc2ccc3c(c2)OCO3)C1=O (stereo not given),-1.2,1,7.3,0.9,1.3,-15.0
Cc1ccc(Cl)cc1Nc1nc(-c2sc(NC(=O)c3cccc(Cl)c3)nc2C)cs1,54.7*,0.5,21.8,0.8,3.5,-4.7
CCCc1nn2c(=O)c(C(c3cccc(Cl)c3)c3c(O)nc4sc(CCC)nn4c3=O)c(O)nc2s1,12.5,0.9,4.5,1,9.8,16.7
CCN(CC)c1ccc(-c2nn3c(-c4cccnc4)nnc3s2)cc1,26.7,0.7,28.0,0.7,39.2*,-14.0
Cc1ccc(-c2nc3cc(NS(=O)(=O)c4ccc(C)cc4)ccc3o2)cc1,99.9*,0,98.7*,0,58.8*,14.3
Cc1ccc(Cl)cc1Nc1nc(-c2sc(NC(=O)c3ccco3)nc2C)cs1,56.7*,0.4,16.5,0.8,24.6,-3.3
COc1ccc(-c2coc3cc(OC)cc(O)c3c2=O)cc1,-10.0,1.1,4.3,1,0.0,-2.4
CCCCn1c(NCc2ccccc2NS(=O)(=O)c2ccc(C)cc2)nc2ccccc21,50.3*,0.5,20.7,0.8,9.7,-3.5
CC(C(=O)Nc1ccccc1-c1ccccc1)N1CCCCC1 (stereo not given),4.3,1,21.8,0.8,3.2,-2.7
CC(C)c1nnc(NC(=O)CCC(=O)Nc2ccc(F)cc2)s1,-2.4,1,-12.4,1.1,-8.3,-0.6
CN(c1ccccc1C(=O)Nc1ccc2c(c1)OCO2)S(C)(=O)=O,.,.,.,.,5.2,1.0
CC(=O)OCC(=O)Nc1ccc(Cl)cc1Cl,0.1,1,8.9,0.9,-16.8,-13.8
Cc1csc(NC(=O)c2cccc(C)c2C)n1,0.2,1,-8.9,1.1,19.9,7.1
CCn1c(SCC(=O)N2CCN(c3ccccc3F)CC2)nnc1-c1ccoc1C,52.9*,0.5,53.6*,0.5,5.5,-6.9
CCOC(=O)N1CCC(NC(=O)c2cccc3c2C(=O)N(CCOC)C3)CC1,87.7*,0.1,33.5,0.7,0.0,-4.7
COc1ccc(C2/C(=C(\O)c3ccc4c(c3)OCCO4)C(=O)C(=O)N2CCCN(C)C)c(OC)c1 (stereo not given),3.5,1,1.6,1,.,.
COc1cc(C2C(C#N)=C(N)Oc3n[nH]c(C)c32)cc2c1OCO2 (stereo not given),63.0*,0.4,54.8*,0.5,-1.2,3.1
CC(C)c1ccc(NC(=O)N2CCC(c3nc4ccccc4o3)CC2)cc1,27.4,0.7,13.1,0.9,2.6,-8.2
SMILES,CYP2C9 inhib,CYP2C9 activ,CYP2C19 inh,CYP2C19 activ,PostGolgi ctrl,PostGolgi yeast
CCC(=O)Nc1ccc(NC(=O)CSc2nnnn2-c2cccnc2)cc1C,4.7,1,1.3,1,-7.6,-3.8
Cc1ccc2nc(NC(=O)Cn3cc4c(n3)CCCCC4)sc2c1,65.7*,0.3,29.0,0.7,4.4,5.8
O=C(Cn1c(=O)n(Cc2ccco2)c(=O)c2c3c(sc21)CCCC3)Nc1ccccc1,79.8*,0.2,71.8*,0.3,0.6,8.6
Cc1n[nH]c(C)c1S(=O)(=O)N1CCN(C2CCCCC2)CC1,28.5,0.7,0.6,1,7.0,7.5
CC1CC(C)CN(S(=O)(=O)c2ccc3c(c2)oc(=O)n3CC(=O)N2CCOCC2)C1 (stereo not given),4.0,1,5.0,0.9,-1.1,-4.4
CCCOC(=S)N/C(=N\S(=O)(=O)c1ccccc1)c1ccccc1,67.0*,0.3,36.7,0.6,21.8,0.2
COc1ccc(NS(=O)(=O)c2cc(C)ccc2NC(=O)c2cc(C)oc2C)cc1,23.7,0.8,71.1*,0.3,0.3,13.3
Cn1nnnc1SCc1nc2ccccc2s1,-20.4,1.2,64.2*,0.4,6.4,0.0
Cc1nnc(SCC(=O)Nc2ccc3c(c2)OCCO3)n1CC1CCCO1 (stereo not given),-3.0,1,9.5,0.9,3.9,-0.3
Cc1ccc2oc(-c3ccc(NC(=O)c4cccnc4)cc3)nc2c1,63.3*,0.4,41.9,0.6,65.9*,-6.6
O=[N+]([O-])c1ccc(/C=N/Nc2nc(-c3ccccc3)c3cc(Br)ccc3n2)o1,-2.5,1,-3.9,1,64.2*,8.9
O=C(Cc1cccs1)Nc1nnc(-c2ccncc2)s1,95.6*,0,98.2*,0,2.3,-16.4
O=C(Nc1nnc(C2CC2)s1)C1Cc2ccccc2CN1S(=O)(=O)c1ccccc1F (stereo not given),4.1,1,54.7*,0.5,7.5,3.4
Cc1cccc(C)c1NC(=O)CSCC(=O)c1ccc(O)c(O)c1,-22.6,1.2,-4.3,1,-2.1,4.3
Cc1ccc(S(=O)(=O)NC(C)C(c2cccs2)N2CCN(c3ccccc3)CC2)cc1 (stereo not given),36.8,0.6,24.0,0.8,46.7*,-8.6
CC(C)CN(CCC(=O)O)CC(C)C,21.6,0.8,-26.6,1.3,-5.0,3.2
CCCCn1c(CNC(=O)Cc2ccccc2)nc2ccccc21,-23.2,1.2,27.7,0.7,4.5,9.7
C=CCc1c(C)nc(SC)nc1Nc1ccc(C(=O)O)cc1,-16.0,1.2,-15.2,1.2,8.5,23.2
Cc1ccc(NC(=S)NCC2CCCO2)cc1 (stereo not given),-13.9,1.1,22.7,0.8,5.7,-5.2
O=C(c1noc2c1CCCCC2)N1CCOCC1,58.3*,0.4,17.3,0.8,19.7,5.2
O=C(CSc1ncccn1)Nc1ccccc1,-2.7,1,30.5,0.7,4.3,1.9
CC1=C(C#N)C(Nc2ccc(Cl)cn2)(C(F)(F)F)C(=O)N1 (stereo not given),20.8,0.8,82.9*,0.2,9.3,-2.1
O=C(Nc1ccc(Nc2ccccc2)cc1)c1ccc(Br)o1,51.4*,0.5,28.7,0.7,16.7,-1.6
COc1ccc(C2CC(=O)c3cnc(NC(=O)c4cc(OC)cc(OC)c4)nc3C2)cc1 (stereo not given),69.4*,0.3,82.9*,0.2,8.9,0.9
C=CCOc1ccc2c(c1)C(=NO)c1cc(OCC=C)ccc1-2,82.3*,0.2,33.2,0.7,9.3,-1.4
COc1ccc(-c2nnc(SCCc3ccccc3)n2N)cc1,-9.2,1.1,15.8,0.8,25.9,2.9
